Each structure is given as a SMILES string. Values without a mark were called inactive.

This experiment relates to Mel-DCC-11-R. Briefly: cell viability relative to DMSO control (fraction of DMSO control); higher = less cytotoxic, active = 0.8 or less. Conditions: 1 µM; 120 h; vemurafenib co-treatment 8 µM. The method, boiled down:
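Three cell types were screened against 315 approved anti-cancer drugs from TargetMol, acoustically pre-spotted in 384-well plates at 1 µM in duplicate over 120 h: NHEM-hTERT immortalized melanocytes (2500/well), patient-derived Mel-DCC-11 and its resistant subline Mel-DCC-11-R (both 1500/well), all in 40 µl per well. The subline was tested alone and with 8 µM of its selecting drug. Viability, measured by luminescence, was normalised to vehicle controls and averaged across duplicates, with ATPlite 1step as the readout.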
For the compound `CN(C)c1nc(N(C)C)nc(N(C)C)n1` [Altretamine], the cell viability is 0.92.

Regarding `C/C=C1/NC(=O)[C@H]2CSSCC/C=C/[C@H](CC(=O)N[C@H](C(C)C)C(=O)N2)OC(=O)[C@H](C(C)C)NC1=O` [Romidepsin], the cell viability was 0.0432 (active).

Consider `CC[C@H](Nc1ncnc2[nH]cnc12)c1nc2cccc(F)c2c(=O)n1-c1ccccc1` [Idelalisib], for which the cell viability is 0.961.

On to `CCN(CC)CCNC(=O)c1c(C)[nH]c(/C=C2\C(=O)Nc3ccc(F)cc32)c1C.C[C@@H](CC(=O)O)C(=O)O` [Sunitinib Malate], for which the cell viability was 0.927.

For the compound `Nc1nc(Cl)nc2c1ncn2[C@@H]1O[C@H](CO)[C@@H](O)[C@@H]1F` [Clofarabine], the cell viability was 0.67 (active).

Take `Cc1coc2c1C(=O)C(=O)c1c-2ccc2c(C)cccc12` [Tanshinone I]: the cell viability is 0.825.

Take `CC(=O)O.CC(C)C[C@H](NC(=O)[C@@H](COC(C)(C)C)NC(=O)[C@H](Cc1ccc(O)cc1)NC(=O)[C@H](CO)NC(=O)[C@H](Cc1c[nH]c2ccccc12)NC(=O)[C@H](Cc1cnc[nH]1)NC(=O)[C@@H]1CCC(=O)N1)C(=O)N[C@@H](CCCN=C(N)N)C(=O)N1CCC[C@H]1C(=O)NNC(N)=O` [Goserelin acetate]: the cell viability is 1.13.

For `CC(/C=C/C=C(\C)C(=O)O[C@@H]1O[C@H](CO[C@@H]2O[C@H](CO)[C@@H](O)[C@H](O)[C@H]2O)[C@@H](O)[C@H](O)[C@H]1O)=C\C=C\C=C(C)\C=C\C=C(/C)C(=O)O[C@@H]1O[C@H](CO[C@@H]2O[C@H](CO)[C@@H](O)[C@H](O)[C@H]2O)[C@@H](O)[C@H](O)[C@H]1O` [Crocin], the cell viability is 1.03.

`CCN(c1cc(-c2ccc(CN3CCOCC3)cc2)cc(C(=O)NCc2c(C)cc(C)[nH]c2=O)c1C)C1CCOCC1`: the cell viability was 0.967.

Regarding `CNCc1ccc(-c2[nH]c3cc(F)cc4c3c2CCNC4=O)cc1.O=P(O)(O)O` [Rucaparib Phosphate], the cell viability is 1.11.

As to `COc1cc(Nc2c(C#N)cnc3cc(OCCCN4CCN(C)CC4)c(OC)cc23)c(Cl)cc1Cl` [Bosutinib], the cell viability was 1.14.

`C[C@H](Nc1ncnc2nc[nH]c12)c1cc2cccc(Cl)c2c(=O)n1-c1ccccc1` [Duvelisib]: the cell viability was 0.864.

On to `C[C@@H]1O[C@@H](O[C@H]2[C@H](Oc3cc(O)c4c(c3)O[C@H](c3ccc(O)cc3)CC4=O)O[C@H](CO)[C@@H](O)[C@@H]2O)[C@H](O)[C@H](O)[C@H]1O` [Naringin], for which the cell viability is 1.19.

On to `Nc1ccccc1NC(=O)c1ccc(CNC(=O)OCc2cccnc2)cc1` [Entinostat], for which the cell viability is 1.01.

Take `Nc1nc(F)nc2c1ncn2[C@@H]1O[C@H](CO)[C@@H](O)[C@@H]1O` [Fludarabine]: the cell viability is 0.977.

As to `Oc1c(I)cc(Cl)c2cccnc12` [Clioquinol], the cell viability was 0.847.

For `CC1(C)CCC(CN2CCN(c3ccc(C(=O)NS(=O)(=O)c4ccc(NCC5CCOCC5)c([N+](=O)[O-])c4)c(Oc4cnc5[nH]ccc5c4)c3)CC2)=C(c2ccc(Cl)cc2)C1`, the cell viability is 1.23.

For `COc1cc2ncnc(Nc3ccc(F)c(Cl)c3)c2cc1OCCCN1CCOCC1` [Gefitinib], the cell viability was 0.629 (active).

Take `CCC1(O)C(=O)OCc2c1cc1n(c2=O)Cc2cc3cc(O)ccc3nc2-1` (stereo unspecified) [Hydroxy Camptothecine]: the cell viability is 0.224 (active).

As to `CS(=O)(=O)OCCCCOS(C)(=O)=O` [Busulfan], the cell viability is 1.13.

`COC(=O)C1=C(C)NC(C)=C(C(=O)OC)C1c1ccccc1[N+](=O)[O-]` [Nifedipine]: the cell viability was 1.18.

Take `Cc1[nH]c2ccccc2c1CCNCc1ccc(/C=C/C(=O)NO)cc1` [Panobinostat]: the cell viability was 0.0801 (active).

Regarding `S=c1nc[nH]c2nc[nH]c12` [Mercaptopurine], the cell viability was 0.993.

`Nc1ncn([C@@H]2O[C@H](CO)[C@@H](O)[C@H]2O)c(=O)n1` [Mylosar]: the cell viability is 0.745 (active).

As to `C#Cc1cccc(Nc2ncnc3cc(OCCOC)c(OCCOC)cc23)c1` [Erlotinib], the cell viability was 0.732 (active).

For the compound `O=C(O)C1CSCN1` (stereo unspecified) [Thioproline], the cell viability was 1.08.

Regarding `CCCCc1nc2cc(/C=C/C(=O)NO)ccc2n1CCN(CC)CC` [Pracinostat], the cell viability is 0.453 (active).

For `CC1(C)NC(=O)N(c2ccc([N+](=O)[O-])c(C(F)(F)F)c2)C1=O` [Nilutamide], the cell viability is 0.997.

As to `NCCNc1ccc(NCCN)c2c1C(=O)c1ccncc1C2=O.O=C(O)/C=C\C(=O)O.O=C(O)/C=C\C(=O)O` [Pixantrone dimaleate], the cell viability is 0.868.

Turning to `O=[N+]([O-])c1cncn1CCN1CCOCC1` [Nimorazole], the cell viability is 1.08.

On to `CCOC(N)=O` [Urethane], for which the cell viability was 1.

For the compound `CCc1ccc(CCOc2ccc(CC3SC(=O)NC3=O)cc2)nc1.Cl` (stereo unspecified) [Pioglitazone hydrochloride], the cell viability is 1.18.

Regarding `COc1cc(N2CCC(N3CCN(C)CC3)CC2)ccc1Nc1ncc(Cl)c(Nc2ccccc2P(C)(C)=O)n1` [Brigatinib], the cell viability was 0.867.

As to `Nc1nc(=O)c2c([nH]1)NCC(CNc1ccc(C(=O)N[C@@H](CCC(=O)[O-])C(=O)[O-])cc1)N2C=O.[Ca+2]` (stereo partly specified) [Calcium folinate], the cell viability was 1.31.

With `CC(C)(S)[C@@H](N)C(=O)O` [Artamine], the cell viability was 1.25.

In the case of `CC(C)C[C@H](NC(=O)CNC(=O)c1cc(Cl)ccc1Cl)B(O)O` [Ixazomib], the cell viability was 0.0834 (active).

The values are drawn from the supplement of paper PMC12808144.
